Laboratory results taken from ChEMBL document CHEMBL1961873, “Compounds: GSK PKIS; Assays: Nanosyn kinase panel” (2012).

Columns and labels:
[1] = molecular target: Ribosomal protein S6 kinase alpha-6 (Homo sapiens) (UniProt Q9UK32); details: at 1 µM;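 further: each value is a mean inhibition of RSK4 from a GSK PKIS panel screen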
[2] = molecular target: T1, Serine/threonine-protein kinase Sgk1 (Homo sapiens) (UniProt O00141); details: at 0.1 µM
T1 sequence (whole entry): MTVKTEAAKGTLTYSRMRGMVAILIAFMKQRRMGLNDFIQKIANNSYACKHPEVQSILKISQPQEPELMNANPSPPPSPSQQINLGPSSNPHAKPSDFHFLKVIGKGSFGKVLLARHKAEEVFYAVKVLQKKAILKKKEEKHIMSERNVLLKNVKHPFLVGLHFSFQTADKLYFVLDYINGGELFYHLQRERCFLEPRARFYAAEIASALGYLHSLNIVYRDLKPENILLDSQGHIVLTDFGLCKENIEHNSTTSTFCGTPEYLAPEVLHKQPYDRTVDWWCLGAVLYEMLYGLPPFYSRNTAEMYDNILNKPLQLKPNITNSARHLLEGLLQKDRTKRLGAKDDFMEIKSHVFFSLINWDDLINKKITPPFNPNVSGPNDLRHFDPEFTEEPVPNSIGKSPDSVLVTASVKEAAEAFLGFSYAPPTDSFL

[3] = molecular target: T1, Serine/threonine-protein kinase Sgk1 (Homo sapiens); details: at 1 µM
[4] = molecular target: T2, Serine/threonine-protein kinase Sgk2 (Homo sapiens) (UniProt Q9HBY8); details: at 0.1 µM
T2 sequence (whole entry): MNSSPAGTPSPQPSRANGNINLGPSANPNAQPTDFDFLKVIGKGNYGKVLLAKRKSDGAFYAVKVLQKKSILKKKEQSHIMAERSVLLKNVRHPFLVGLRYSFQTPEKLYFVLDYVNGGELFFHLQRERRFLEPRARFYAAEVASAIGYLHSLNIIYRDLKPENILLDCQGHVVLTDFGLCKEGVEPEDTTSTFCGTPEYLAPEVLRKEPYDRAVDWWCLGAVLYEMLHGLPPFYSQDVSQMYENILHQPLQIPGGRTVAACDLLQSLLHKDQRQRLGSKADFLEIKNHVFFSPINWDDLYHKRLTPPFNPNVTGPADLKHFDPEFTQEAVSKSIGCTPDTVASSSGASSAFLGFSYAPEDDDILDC

[5] = molecular target: T2, Serine/threonine-protein kinase Sgk2 (Homo sapiens); details: at 1 µM
[6] = molecular target: T3, Serine/threonine-protein kinase Sgk3 (Homo sapiens) (UniProt Q96BR1); details: at 0.1 µM
T3 sequence (whole entry): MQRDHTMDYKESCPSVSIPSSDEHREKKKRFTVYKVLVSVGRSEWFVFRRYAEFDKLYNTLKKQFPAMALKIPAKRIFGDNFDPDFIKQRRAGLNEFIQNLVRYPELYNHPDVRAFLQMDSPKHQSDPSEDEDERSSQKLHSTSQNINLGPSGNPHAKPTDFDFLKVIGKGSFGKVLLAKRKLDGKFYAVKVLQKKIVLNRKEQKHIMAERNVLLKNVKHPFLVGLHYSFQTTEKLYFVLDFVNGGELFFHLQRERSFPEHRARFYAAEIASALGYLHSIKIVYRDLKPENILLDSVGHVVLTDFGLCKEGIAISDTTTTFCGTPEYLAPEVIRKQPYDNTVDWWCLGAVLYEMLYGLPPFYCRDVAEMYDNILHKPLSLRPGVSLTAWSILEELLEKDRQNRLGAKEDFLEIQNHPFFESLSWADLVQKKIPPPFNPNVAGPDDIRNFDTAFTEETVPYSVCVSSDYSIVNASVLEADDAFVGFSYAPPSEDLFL

[7] = molecular target: T3, Serine/threonine-protein kinase Sgk3 (Homo sapiens); details: at 1 µM
[8] = molecular target: 5'-AMP-activated protein kinase catalytic subunit alpha-1 (Homo sapiens) (UniProt Q13131); details: at 0.1 µM
[9] = molecular target: 5'-AMP-activated protein kinase catalytic subunit alpha-1 (Homo sapiens) (UniProt Q13131); details: at 1 µM
[10] = molecular target: 5'-AMP-activated protein kinase catalytic subunit alpha-2 (Homo sapiens) (UniProt P54646); details: at 0.1 µM
[11] = molecular target: 5'-AMP-activated protein kinase catalytic subunit alpha-2 (Homo sapiens) (UniProt P54646); details: at 1 µM
[12] = molecular target: T4, NUAK family SNF1-like kinase 1 (Homo sapiens) (UniProt O60285); details: at 0.1 µM
T4 sequence (whole entry): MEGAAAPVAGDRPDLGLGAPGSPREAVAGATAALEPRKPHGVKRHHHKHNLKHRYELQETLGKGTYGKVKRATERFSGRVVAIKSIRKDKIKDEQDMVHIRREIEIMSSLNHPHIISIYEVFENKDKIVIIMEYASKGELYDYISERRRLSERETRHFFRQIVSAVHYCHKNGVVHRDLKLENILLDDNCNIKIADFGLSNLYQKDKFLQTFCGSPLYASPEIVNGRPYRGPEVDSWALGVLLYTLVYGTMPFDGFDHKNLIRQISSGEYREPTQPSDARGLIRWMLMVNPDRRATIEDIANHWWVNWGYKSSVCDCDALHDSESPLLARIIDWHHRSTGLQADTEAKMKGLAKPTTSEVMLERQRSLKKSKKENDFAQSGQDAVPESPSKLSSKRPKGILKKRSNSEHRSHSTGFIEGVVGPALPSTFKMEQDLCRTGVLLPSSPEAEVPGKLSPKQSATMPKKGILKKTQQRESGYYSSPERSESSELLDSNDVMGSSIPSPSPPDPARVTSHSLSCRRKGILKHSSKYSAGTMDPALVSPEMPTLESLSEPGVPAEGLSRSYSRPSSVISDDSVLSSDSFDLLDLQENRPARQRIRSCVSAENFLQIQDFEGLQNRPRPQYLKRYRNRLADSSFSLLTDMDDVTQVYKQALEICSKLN

[13] = molecular target: T4, NUAK family SNF1-like kinase 1 (Homo sapiens); details: at 1 µM
[14] = molecular target: T5, Serine/threonine-protein kinase BRSK1 (Homo sapiens) (UniProt Q8TDC3); details: at 0.1 µM
T5 sequence (whole entry): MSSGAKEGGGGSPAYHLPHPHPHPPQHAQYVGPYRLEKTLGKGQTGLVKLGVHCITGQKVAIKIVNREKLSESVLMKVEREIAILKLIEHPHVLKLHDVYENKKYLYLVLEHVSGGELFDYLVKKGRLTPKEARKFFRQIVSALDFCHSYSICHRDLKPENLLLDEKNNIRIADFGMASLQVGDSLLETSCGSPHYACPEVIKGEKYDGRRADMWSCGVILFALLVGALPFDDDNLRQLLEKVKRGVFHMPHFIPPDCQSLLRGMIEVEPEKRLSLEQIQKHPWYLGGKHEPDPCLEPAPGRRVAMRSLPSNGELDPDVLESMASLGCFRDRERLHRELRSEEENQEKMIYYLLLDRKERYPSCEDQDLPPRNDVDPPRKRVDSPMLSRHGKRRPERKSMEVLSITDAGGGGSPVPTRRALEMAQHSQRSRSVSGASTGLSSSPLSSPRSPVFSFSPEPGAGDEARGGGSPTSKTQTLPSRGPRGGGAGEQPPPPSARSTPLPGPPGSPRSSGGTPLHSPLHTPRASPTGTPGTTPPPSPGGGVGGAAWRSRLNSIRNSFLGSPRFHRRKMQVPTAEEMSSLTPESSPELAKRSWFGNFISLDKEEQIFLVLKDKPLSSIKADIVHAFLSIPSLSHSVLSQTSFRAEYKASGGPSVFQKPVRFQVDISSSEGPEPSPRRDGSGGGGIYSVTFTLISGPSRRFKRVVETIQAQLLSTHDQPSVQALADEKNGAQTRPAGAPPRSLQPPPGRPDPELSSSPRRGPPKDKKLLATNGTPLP

[15] = molecular target: T5, Serine/threonine-protein kinase BRSK1 (Homo sapiens); details: at 1 µM
[16] = molecular target: T6, Serine/threonine-protein kinase BRSK2 (Homo sapiens) (UniProt Q8IWQ3); details: at 0.1 µM
T6 sequence (whole entry): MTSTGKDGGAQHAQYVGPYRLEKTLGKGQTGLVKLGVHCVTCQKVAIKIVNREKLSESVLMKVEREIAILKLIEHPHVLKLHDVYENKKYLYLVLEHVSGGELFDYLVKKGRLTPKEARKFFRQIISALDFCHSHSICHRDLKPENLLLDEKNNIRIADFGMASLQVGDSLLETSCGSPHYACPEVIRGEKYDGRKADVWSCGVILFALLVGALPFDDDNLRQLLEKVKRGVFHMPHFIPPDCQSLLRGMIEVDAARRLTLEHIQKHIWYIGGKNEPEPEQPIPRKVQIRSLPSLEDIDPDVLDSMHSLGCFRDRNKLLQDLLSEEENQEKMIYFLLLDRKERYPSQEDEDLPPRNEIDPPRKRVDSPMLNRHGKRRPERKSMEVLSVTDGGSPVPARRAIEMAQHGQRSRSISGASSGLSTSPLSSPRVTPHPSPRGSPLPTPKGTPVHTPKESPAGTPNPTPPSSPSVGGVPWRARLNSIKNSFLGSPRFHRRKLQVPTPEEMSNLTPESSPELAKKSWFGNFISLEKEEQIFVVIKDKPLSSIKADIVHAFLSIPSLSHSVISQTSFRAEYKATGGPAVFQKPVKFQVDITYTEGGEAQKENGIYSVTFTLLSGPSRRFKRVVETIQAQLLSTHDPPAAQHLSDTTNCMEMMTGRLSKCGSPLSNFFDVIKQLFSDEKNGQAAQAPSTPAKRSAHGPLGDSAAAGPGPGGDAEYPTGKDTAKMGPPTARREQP

[17] = molecular target: T6, Serine/threonine-protein kinase BRSK2 (Homo sapiens); details: at 1 µM
[18] = molecular target: Calcium/calmodulin-dependent protein kinase type 1D (Homo sapiens) (UniProt Q8IU85); details: at 0.1 µM
[19] = molecular target: Calcium/calmodulin-dependent protein kinase type 1D (Homo sapiens) (UniProt Q8IU85); details: at 1 µM
[20] = molecular target: Calcium/calmodulin-dependent protein kinase type II subunit alpha (Homo sapiens) (UniProt Q9UQM7); details: at 0.1 µM;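 further: reported values are averages (mean inhibition of CAMK2A)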
Chain of Calcium/calmodulin-dependent protein kinase type II subunit alpha (Homo sapiens) (Q9UQM7 whole entry): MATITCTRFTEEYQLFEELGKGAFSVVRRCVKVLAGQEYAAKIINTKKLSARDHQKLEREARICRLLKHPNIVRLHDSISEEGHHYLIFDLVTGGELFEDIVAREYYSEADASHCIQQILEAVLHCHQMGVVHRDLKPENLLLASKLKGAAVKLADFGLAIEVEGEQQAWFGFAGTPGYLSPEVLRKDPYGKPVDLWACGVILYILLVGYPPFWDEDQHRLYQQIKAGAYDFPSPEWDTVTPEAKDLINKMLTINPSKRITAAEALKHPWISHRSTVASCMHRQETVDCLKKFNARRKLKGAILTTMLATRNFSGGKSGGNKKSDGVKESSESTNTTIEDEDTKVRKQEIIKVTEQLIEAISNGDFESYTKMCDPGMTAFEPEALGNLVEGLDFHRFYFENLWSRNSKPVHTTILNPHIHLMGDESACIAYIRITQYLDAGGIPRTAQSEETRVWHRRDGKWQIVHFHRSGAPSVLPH

Chain of 5'-AMP-activated protein kinase catalytic subunit alpha-1 (Homo sapiens) (Q13131 whole entry, looked up): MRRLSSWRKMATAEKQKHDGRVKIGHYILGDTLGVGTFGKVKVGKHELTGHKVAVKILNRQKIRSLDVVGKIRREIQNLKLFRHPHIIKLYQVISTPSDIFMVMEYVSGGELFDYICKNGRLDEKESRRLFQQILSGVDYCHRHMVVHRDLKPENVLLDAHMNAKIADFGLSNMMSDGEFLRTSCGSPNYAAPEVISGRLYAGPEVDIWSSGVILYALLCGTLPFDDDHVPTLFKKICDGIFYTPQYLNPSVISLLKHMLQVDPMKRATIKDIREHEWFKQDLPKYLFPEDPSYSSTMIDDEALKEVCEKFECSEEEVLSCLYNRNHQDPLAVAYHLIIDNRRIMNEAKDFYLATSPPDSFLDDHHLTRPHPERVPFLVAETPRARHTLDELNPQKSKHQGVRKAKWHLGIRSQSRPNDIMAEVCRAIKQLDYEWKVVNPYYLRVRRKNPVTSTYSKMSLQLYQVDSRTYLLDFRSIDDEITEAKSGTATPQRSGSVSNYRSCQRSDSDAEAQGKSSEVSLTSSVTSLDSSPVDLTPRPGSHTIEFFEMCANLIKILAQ
Chain of Calcium/calmodulin-dependent protein kinase type 1D (Homo sapiens) (Q8IU85 whole entry, looked up): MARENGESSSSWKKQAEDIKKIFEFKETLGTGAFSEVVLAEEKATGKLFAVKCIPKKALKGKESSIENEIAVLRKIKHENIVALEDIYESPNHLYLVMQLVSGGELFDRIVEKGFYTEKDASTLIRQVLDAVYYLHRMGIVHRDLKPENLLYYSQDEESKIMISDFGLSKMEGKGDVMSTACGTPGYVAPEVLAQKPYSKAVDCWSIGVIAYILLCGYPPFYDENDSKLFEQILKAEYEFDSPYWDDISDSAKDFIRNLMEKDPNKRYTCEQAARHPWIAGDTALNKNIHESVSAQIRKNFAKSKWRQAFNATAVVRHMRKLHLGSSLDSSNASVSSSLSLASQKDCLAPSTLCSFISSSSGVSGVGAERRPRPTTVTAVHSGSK
Chain of Ribosomal protein S6 kinase alpha-6 (Homo sapiens) (Q9UK32 whole entry): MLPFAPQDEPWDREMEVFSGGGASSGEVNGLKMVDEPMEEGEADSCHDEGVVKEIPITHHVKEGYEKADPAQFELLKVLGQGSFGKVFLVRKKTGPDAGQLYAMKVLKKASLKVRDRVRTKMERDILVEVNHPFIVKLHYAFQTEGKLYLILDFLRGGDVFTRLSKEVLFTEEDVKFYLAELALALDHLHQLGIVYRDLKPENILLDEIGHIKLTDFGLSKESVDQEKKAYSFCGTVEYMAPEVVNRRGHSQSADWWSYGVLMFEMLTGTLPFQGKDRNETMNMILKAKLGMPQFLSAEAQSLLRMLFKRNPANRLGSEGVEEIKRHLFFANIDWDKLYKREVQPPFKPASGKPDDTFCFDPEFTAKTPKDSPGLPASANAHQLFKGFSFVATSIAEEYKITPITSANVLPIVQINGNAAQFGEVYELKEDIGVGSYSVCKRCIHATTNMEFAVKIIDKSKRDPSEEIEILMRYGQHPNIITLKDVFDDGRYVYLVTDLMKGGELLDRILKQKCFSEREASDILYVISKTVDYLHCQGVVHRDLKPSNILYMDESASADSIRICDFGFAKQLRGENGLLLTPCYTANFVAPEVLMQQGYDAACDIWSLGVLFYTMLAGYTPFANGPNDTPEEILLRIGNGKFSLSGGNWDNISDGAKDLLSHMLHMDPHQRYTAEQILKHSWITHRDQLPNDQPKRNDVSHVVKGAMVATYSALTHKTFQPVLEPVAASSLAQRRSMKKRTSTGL
Chain of 5'-AMP-activated protein kinase catalytic subunit alpha-2 (Homo sapiens) (P54646 whole entry, looked up): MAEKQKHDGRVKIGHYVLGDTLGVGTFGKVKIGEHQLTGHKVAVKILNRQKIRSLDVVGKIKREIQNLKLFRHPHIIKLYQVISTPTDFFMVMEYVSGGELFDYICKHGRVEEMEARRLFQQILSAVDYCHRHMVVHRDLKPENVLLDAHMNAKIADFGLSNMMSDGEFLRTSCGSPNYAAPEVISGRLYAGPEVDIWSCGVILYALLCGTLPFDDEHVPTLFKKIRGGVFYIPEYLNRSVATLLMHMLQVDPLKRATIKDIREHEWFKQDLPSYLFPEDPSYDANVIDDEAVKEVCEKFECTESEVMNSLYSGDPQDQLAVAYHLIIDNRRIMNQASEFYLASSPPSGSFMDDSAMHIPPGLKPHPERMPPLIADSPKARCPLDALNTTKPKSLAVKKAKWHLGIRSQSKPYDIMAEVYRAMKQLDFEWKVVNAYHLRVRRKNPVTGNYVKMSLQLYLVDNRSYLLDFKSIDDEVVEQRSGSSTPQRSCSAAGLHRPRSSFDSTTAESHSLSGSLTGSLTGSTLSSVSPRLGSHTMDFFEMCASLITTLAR

| SMILES | inhibition [1] [%] | inhibition [2] [%] | inhibition [3] [%] | inhibition [4] [%] | inhibition [5] [%] | inhibition [6] [%] | inhibition [7] [%] | inhibition [8] [%] | inhibition [9] [%] | inhibition [10] [%] | inhibition [11] [%] | inhibition [12] [%] | inhibition [13] [%] | inhibition [14] [%] | inhibition [15] [%] | inhibition [16] [%] | inhibition [17] [%] | inhibition [18] [%] | inhibition [19] [%] | inhibition [20] [%] |
| --- | --- | --- | --- | --- | --- | --- | --- | --- | --- | --- | --- | --- | --- | --- | --- | --- | --- | --- | --- | --- |
| O=C(Nc1ccc(Oc2ccc3[nH]c(NC(=O)c4ccccc4)nc3c2)cc1)Nc1cc(C(F)(F)F)ccc1F | 2.72 | 1.68 | 3.96 | 2.66 | 4.13 | 1.78 | 2.24 | 2.87 | 2.98 | 0.79 | 4.55 | 1.15 | 3.05 | 0.18 | 0.16 | 1.2 | 2.83 | -0.03 | 1.95 | 2.8 |
| Clc1ccc(CNc2nccc(-c3cnn4ncccc34)n2)cc1 | 0.72 | 0.33 | 3.99 | 3.3 | 1.91 | 0.59 | 0.73 | -0.21 | 1.83 | -4.66 | 0.84 | 3.31 | 9.78 | 0.41 | 1.49 | 1.65 | 4.48 | 1.73 | 1.01 | 2.51 |
| COc1cc(Nc2ncc3c(C)nc(-c4cccc(Oc5ccccc5)c4)n3n2)cc(OC)c1OC | 13.2 | 2.08 | -0.71 | 1.09 | -2.63 | 0.96 | -0.95 | 1.87 | 13 | 0.57 | 7.86 | 4.33 | 26.4 | 1.68 | 2.44 | 0.74 | 3.26 | 1.34 | 3.48 | 3.17 |
| Fc1ccc(-c2ncn(CCCN3CCOCC3)c2-c2ccncc2)cc1 | -0.21 | -0.45 | 0.64 | 1.89 | -4.02 | -1.19 | -1.33 | 0.37 | -1.12 | 0.28 | 2.58 | 0.22 | 3.87 | 1.09 | 1.49 | 1.32 | -0.21 | 1.77 | 1.54 | 0.57 |
| Fc1ccc(-c2nc3n(c2-c2ccncc2)CCS3)cc1 | 3.9 | 3.17 | 4.66 | 2.05 | 4.96 | 1.96 | 2.6 | 2.91 | 2.64 | 4.5 | 5.23 | 0.54 | 2.44 | 0.25 | 0.24 | 0.52 | 0.5 | 0.49 | -0.26 | 3.63 |
| CN1CCN(CCCNc2nc3ccc(Oc4ccc(NC(=O)Nc5cc(C(F)(F)F)ccc5F)cc4)cc3[nH]2)CC1 | -0.1 | 4.51 | 5.49 | 0.79 | 1.09 | 3.14 | 0.75 | 1.09 | -0.25 | 2.94 | 3.1 | 0.88 | 4.39 | 2.48 | 2.58 | 1.15 | 0.19 | 2.28 | 4.38 | 3.27 |
| COc1ccc(C2=C(N3CCc4ccccc43)C(=O)NC2=O)cc1 | 4.12 | 5.57 | 2.06 | -2.15 | -5.83 | 4.38 | 1.94 | 4.29 | 5.67 | 1.73 | 5.49 | 3.26 | 9.32 | 1.07 | 3.32 | 2.56 | 3.2 | 0.57 | 1.29 | 5.74 |
